Results as given in the supplement of paper PMC11732987, “Enantioselective OTUD7B fragment discovery through chemoproteomics screening and high-throughput optimisation” (Communications Chemistry, 2025).

Experiments:
Assay in all cases: log2 ratio of Biotin-Ahx-Ub-VS probe labelling (fragment/DMSO); higher = less target engagement (more negative = stronger competition), active = hit call of the paper (q ≤ 0.05, log2 ratio ≤ -1)
Settings in all cases: compound concentration: 200 uM; treatment time: 3 h
[1] = molecular target: T1, USP42 (UniProt Q9H9J4)
T1 sequence (whole entry): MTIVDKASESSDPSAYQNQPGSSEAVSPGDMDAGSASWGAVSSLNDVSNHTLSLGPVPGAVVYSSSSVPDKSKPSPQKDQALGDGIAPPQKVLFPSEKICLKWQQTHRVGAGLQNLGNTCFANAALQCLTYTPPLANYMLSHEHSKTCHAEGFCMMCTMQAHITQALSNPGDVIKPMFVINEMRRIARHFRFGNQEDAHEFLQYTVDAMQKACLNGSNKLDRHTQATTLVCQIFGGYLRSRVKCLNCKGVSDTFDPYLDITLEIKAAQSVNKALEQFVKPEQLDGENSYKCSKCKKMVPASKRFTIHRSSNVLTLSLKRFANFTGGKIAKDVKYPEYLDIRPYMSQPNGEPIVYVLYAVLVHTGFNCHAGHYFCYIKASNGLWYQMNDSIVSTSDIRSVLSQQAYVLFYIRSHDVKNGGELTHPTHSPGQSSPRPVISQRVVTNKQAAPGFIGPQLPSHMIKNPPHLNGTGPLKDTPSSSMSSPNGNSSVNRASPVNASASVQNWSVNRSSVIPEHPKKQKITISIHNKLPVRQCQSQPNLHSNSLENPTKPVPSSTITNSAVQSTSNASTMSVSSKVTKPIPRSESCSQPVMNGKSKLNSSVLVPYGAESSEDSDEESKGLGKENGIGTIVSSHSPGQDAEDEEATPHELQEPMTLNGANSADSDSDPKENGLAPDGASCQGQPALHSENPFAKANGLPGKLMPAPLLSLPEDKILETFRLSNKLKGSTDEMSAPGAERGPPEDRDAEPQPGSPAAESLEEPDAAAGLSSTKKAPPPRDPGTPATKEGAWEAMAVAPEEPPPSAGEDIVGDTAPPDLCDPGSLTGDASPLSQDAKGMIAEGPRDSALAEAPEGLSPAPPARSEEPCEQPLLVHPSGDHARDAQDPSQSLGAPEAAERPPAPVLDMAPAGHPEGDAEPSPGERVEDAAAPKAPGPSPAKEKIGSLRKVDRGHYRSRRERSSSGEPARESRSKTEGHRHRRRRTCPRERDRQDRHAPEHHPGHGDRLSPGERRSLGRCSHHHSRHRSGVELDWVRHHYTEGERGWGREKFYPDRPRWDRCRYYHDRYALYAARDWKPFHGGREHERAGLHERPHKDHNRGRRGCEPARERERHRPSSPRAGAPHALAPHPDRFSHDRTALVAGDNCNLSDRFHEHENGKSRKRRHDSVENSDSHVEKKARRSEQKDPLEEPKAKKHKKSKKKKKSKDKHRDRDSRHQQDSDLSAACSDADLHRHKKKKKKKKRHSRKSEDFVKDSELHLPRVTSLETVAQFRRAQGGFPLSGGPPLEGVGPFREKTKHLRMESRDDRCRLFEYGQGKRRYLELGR
Method in brief: (§1)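 HEK293T lysate, 495 µg per sample in Tris/CHAPS/IGEPAL buffer with protease inhibitors, was treated in triplicate with fragment at 200 µM or vehicle for 3 h and then with Biotin-Ahx-Ub-VS at 0.5 µM final for 1 h. Labelled DUBs were NeutrAvidin-enriched, digested with LysC and trypsin, and run by diaPASEF LC-MS/MS. Spectronaut label-free quantities were global-median-normalised, and values are average log2 fragment/vehicle ratios by unpaired t-test on proteins with ≥2 unique peptides.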

[2] = molecular target: USP46 (UniProt P62068)
USP46, sequence (P62068 whole entry): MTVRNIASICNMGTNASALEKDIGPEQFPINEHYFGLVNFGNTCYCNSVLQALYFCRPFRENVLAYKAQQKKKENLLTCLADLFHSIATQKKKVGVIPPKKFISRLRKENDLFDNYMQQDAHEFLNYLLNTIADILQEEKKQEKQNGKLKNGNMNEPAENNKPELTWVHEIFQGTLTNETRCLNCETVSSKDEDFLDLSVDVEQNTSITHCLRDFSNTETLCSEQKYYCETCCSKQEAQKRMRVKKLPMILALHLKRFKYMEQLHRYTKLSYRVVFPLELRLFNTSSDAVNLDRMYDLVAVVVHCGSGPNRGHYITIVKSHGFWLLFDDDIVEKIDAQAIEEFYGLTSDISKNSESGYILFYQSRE
Method in brief: as §1

[3] = molecular target: T2, USP47 (UniProt Q96K76)
T2 sequence (whole entry): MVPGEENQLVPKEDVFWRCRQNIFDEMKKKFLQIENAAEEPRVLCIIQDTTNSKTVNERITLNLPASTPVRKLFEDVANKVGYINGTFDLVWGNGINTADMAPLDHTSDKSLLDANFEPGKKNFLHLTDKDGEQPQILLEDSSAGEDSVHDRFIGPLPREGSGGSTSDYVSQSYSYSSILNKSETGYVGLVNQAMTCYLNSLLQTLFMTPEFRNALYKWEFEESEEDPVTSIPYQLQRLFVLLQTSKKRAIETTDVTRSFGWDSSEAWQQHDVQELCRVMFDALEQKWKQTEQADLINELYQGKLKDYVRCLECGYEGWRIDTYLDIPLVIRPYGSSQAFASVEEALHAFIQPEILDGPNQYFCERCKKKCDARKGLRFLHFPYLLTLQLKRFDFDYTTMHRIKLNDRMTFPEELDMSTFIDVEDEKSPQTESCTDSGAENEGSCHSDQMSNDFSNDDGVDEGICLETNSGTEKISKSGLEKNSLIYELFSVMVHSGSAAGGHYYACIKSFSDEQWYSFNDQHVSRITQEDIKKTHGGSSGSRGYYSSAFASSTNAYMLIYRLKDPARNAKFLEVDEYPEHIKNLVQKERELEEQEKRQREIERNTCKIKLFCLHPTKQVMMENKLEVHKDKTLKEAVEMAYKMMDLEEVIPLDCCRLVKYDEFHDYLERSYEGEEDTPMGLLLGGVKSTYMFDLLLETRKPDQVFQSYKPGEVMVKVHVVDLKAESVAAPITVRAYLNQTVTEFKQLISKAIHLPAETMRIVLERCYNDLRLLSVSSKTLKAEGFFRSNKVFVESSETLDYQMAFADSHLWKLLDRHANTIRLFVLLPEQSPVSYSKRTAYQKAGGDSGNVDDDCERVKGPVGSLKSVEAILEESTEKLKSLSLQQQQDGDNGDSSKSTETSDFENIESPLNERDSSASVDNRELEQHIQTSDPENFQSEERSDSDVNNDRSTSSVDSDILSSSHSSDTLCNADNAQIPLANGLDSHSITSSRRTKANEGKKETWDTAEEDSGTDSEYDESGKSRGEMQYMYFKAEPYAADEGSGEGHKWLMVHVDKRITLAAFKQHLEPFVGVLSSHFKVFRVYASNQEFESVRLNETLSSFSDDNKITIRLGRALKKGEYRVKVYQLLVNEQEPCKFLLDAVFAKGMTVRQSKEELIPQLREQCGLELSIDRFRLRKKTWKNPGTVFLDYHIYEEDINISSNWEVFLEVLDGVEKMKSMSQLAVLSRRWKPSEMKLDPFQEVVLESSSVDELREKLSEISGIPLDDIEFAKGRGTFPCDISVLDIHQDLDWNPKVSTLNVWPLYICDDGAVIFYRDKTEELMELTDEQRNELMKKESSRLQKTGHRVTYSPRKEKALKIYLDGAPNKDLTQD
Method in brief: as §1

[4] = molecular target: T3, USP48 (UniProt Q86UV5)
T3 sequence (whole entry): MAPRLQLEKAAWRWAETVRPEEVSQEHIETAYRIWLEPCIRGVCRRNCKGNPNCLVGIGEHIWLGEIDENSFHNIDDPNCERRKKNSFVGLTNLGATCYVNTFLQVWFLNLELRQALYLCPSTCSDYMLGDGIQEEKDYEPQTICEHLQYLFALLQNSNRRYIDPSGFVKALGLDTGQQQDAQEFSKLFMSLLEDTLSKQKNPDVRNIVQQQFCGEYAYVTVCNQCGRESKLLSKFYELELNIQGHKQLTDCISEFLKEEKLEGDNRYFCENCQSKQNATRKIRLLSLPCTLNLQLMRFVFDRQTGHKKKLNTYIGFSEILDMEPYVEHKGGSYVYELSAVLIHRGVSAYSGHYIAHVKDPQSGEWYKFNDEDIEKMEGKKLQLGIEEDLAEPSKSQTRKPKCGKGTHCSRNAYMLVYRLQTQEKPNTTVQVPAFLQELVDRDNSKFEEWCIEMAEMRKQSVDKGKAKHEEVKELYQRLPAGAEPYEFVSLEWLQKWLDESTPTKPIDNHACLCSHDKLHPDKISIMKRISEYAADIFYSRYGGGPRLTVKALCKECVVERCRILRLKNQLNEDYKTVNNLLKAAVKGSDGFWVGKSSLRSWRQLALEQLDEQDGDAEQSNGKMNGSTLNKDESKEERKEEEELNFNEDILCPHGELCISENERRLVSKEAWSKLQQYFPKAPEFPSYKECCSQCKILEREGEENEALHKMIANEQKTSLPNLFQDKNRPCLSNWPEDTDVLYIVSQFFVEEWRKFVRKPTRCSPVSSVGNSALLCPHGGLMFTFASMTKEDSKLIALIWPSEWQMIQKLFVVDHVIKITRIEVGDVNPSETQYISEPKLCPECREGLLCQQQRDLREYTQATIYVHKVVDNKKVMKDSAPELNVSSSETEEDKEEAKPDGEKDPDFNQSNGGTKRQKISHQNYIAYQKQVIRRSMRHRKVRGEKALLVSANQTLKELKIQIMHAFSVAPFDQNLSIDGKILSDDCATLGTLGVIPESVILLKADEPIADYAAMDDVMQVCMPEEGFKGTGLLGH
Method in brief: as §1

[5] = molecular target: T4, USP5 (UniProt P45974)
T4 sequence (whole entry): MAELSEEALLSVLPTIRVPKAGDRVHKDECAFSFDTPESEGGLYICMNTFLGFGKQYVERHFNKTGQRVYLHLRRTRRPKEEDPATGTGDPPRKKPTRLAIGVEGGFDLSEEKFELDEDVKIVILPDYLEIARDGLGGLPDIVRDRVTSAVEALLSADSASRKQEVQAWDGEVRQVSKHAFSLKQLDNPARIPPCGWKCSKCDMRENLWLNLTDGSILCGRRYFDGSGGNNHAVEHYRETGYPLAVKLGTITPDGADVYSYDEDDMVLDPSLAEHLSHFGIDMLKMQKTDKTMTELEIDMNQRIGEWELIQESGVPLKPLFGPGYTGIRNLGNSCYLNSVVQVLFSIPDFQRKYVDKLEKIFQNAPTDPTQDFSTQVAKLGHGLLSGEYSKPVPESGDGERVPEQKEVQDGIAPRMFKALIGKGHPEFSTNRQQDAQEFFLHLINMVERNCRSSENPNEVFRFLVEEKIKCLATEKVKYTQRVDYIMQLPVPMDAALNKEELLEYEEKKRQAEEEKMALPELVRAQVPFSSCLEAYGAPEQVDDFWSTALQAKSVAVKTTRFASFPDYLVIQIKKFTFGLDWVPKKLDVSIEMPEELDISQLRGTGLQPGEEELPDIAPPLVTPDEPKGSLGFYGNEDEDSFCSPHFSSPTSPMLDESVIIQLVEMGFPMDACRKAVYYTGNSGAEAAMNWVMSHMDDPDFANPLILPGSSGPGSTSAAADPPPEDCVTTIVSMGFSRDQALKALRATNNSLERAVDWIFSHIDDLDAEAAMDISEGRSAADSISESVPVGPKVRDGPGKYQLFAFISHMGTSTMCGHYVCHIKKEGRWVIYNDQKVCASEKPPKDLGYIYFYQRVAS
Method in brief: as §1

[6] = molecular target: USP54 (UniProt Q70EL1)
USP54, sequence (Q70EL1 whole entry): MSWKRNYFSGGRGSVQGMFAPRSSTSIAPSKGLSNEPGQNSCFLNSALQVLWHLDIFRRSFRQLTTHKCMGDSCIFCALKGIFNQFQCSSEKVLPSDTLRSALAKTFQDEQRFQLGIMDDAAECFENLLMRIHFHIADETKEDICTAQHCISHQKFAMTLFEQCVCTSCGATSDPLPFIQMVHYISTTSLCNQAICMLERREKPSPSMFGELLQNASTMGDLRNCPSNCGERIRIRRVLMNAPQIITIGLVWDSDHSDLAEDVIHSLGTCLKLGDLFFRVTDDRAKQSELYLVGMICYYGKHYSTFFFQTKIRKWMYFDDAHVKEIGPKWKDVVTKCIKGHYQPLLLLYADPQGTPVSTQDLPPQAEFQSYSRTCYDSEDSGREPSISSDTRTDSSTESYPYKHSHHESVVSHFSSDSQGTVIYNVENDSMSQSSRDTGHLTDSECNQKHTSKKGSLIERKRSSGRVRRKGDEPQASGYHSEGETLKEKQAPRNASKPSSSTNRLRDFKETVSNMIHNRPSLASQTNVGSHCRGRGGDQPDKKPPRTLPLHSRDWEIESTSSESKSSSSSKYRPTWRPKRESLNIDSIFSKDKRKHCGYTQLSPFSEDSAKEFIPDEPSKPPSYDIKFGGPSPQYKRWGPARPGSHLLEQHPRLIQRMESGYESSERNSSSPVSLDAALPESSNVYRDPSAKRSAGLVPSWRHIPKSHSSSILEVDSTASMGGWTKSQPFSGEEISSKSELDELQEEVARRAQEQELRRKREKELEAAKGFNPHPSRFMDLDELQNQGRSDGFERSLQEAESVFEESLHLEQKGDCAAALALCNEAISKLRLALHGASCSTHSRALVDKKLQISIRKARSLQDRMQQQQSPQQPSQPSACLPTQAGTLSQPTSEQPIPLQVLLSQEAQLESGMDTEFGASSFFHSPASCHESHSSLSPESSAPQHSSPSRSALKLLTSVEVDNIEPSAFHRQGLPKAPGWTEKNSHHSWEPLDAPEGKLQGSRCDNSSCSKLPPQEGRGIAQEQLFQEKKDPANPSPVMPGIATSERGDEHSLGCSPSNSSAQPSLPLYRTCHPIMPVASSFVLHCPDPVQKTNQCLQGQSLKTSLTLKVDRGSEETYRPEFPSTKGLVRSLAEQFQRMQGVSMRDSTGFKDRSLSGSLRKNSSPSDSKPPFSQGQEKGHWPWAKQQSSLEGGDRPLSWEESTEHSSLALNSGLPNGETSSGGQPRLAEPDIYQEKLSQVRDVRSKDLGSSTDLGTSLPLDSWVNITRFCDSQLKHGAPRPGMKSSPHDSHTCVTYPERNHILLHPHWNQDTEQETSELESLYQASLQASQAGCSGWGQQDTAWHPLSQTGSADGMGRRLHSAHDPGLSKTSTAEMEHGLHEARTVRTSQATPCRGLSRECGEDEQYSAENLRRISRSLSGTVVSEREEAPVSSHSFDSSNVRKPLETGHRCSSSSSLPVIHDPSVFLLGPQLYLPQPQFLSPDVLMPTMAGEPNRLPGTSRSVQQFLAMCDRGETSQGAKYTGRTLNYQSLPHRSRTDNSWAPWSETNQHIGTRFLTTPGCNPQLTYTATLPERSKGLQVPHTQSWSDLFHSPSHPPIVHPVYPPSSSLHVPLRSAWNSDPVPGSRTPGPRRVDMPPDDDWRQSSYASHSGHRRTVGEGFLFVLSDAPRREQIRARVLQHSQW
Method in brief: as §1

[7] = molecular target: USP7 (UniProt Q93009)
USP7, sequence (Q93009 whole entry, looked up): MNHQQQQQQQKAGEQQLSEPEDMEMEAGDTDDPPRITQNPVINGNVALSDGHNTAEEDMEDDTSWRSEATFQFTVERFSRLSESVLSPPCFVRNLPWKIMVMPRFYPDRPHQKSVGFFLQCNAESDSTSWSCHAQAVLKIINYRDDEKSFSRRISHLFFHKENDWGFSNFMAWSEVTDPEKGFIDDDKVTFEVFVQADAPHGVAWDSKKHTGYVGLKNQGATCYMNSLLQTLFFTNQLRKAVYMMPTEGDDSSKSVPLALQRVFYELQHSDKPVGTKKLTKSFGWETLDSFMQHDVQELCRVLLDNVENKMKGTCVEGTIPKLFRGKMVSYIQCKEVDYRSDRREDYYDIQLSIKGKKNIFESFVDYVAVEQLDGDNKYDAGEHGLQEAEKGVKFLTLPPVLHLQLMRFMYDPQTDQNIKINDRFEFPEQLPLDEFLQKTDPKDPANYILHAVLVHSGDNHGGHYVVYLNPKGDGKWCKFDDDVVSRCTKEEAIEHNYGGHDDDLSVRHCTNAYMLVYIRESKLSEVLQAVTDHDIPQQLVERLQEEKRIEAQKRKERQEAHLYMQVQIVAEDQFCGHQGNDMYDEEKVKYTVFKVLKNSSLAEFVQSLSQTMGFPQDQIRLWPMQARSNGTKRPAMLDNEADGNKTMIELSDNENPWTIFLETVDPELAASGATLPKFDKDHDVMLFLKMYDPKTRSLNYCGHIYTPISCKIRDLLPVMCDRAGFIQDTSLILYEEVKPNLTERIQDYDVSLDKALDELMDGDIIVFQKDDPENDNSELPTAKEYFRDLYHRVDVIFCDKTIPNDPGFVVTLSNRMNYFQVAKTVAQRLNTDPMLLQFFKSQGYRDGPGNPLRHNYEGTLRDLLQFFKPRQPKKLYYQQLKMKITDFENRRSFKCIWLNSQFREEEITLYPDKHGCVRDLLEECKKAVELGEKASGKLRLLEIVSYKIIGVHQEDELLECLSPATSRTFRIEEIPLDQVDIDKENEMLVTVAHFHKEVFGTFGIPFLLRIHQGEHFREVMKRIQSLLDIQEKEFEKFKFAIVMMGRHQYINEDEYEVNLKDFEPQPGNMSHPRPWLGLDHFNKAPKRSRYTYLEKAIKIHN
Method in brief: as §1

[8] = molecular target: T5, USP8 (UniProt P40818)
T5 sequence (whole entry): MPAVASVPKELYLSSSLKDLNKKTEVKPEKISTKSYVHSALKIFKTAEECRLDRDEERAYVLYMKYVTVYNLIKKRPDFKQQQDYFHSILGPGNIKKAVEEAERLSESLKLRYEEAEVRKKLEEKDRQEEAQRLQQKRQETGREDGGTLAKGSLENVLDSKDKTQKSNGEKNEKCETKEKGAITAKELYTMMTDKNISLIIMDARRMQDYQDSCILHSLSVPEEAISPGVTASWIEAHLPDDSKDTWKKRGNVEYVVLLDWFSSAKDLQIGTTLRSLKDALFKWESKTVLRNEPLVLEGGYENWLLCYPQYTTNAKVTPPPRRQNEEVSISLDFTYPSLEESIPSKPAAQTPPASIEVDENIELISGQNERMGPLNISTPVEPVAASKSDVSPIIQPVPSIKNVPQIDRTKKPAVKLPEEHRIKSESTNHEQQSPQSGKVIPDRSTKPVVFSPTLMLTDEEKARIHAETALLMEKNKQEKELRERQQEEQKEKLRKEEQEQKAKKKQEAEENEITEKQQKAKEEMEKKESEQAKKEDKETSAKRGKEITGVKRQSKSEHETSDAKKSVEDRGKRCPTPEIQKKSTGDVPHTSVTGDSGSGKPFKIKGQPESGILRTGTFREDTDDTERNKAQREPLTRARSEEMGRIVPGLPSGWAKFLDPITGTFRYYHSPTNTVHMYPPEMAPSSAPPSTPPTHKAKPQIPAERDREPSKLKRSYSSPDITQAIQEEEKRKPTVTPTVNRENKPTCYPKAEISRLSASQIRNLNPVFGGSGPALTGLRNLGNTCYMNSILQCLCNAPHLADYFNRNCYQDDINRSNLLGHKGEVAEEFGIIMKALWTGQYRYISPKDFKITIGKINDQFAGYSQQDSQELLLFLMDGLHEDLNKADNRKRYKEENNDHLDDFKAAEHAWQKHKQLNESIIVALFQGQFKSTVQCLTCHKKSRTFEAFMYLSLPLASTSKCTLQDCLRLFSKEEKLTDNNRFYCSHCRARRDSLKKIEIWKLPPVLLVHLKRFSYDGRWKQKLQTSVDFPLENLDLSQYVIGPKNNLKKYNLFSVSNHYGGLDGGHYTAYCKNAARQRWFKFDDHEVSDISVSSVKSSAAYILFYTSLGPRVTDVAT
Method in brief: as §1

[9] = molecular target: USP9X (UniProt Q93008)
Method in brief: as §1

[10] = molecular target: UniProt O00487
UniProt O00487, sequence (O00487 whole entry): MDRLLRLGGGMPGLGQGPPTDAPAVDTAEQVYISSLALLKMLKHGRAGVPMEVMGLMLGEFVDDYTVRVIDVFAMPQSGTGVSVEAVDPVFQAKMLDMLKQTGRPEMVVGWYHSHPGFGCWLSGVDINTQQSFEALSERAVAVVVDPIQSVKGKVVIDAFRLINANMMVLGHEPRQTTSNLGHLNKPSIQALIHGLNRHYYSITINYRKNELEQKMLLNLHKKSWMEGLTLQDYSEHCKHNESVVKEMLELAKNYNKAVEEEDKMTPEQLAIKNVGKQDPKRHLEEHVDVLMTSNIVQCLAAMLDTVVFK
Method in brief: as §1

Measured: log2 ratio of Biotin-Ahx-Ub-VS probe labelling

Cc1cccc2nc(CCNC(=O)CCl)cn12.Cl
inactive: [1] -0.108 | [2] -0.0973 | [3] 0.216 | [4] -0.0534 | [5] -0.101 | [6] 0.94 | [7] -0.308 | [8] -0.222 | [9] -0.455 | [10] -0.163
